Among the data in PubChem BioAssay AID588382 (National Center for Advancing Translational Sciences (NCATS), 2011) are Potency values, retold here.

Among all 1,300 compounds or so, about 150 (12%) were called active. Where a call stands in place of a potency, no number is given. Inconclusive results (about 30%) are left out. The call rests on the fitted dose curve; in most records, active means well fitted cell-killing curve with a large enough effect; inconclusive means small, poorly fitted or top-dose-only effect, or effect the other way; inactive means flat fitted curve, though single readings scatter. For the sample, actives were picked, then their nearest neighbours and some compounds at random.
Potency means the concentration at half of the fitted maximal effect.

The nature of the experiment: qHTS of small molecules that selectively kill Giardia lamblia: Hit Validation in HepG2 cytotox.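 Further: compound exposure lasted overnight at 37 deg C; nearly all actives have a fitted effect of over 55% in size.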 Particulars: cell viability; Potency: HepG2 cytotoxicity; series mostly up to 38.3 µM. Summed up:
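HepG2 cells seeded and incubated overnight at 37 deg C, then 23 nL compound added by pintool and incubated overnight at 37 deg C. Viability read as ATP luminescence with ATPLite after 15 min at room temperature.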
A general note: In qHTS, concentration-response curves come from the screen itself.
Regarding `O=C(CNC(=O)c1ccccc1F)N/N=C/c1cc(Br)ccc1OCc1ccccc1`, the Potency result was “inactive”.

With `Cc1cnc([N+](=O)[O-])n1CCOC(=O)NC(=O)c1ccccc1Cl`, the Potency entry is “inactive”.

As to `O=[N+]([O-])c1nn(-c2ccc3c(c2)OCCO3)n(O)c1=NCc1ccccc1Cl`, the Potency entry is “inactive”.

As for `COC(=O)c1ccc(Nc2ccc3nonc3c2[N+](=O)[O-])cc1`, the Potency entry is “inactive”.

`CCOc1ccc(NC(=O)C(C)C(Cc2ccc(C)cc2)C(=O)O)cc1` (stereo not given): the Potency result was “inactive”.

Turning to `Cc1ccc(NC(=O)CN2C(=O)S/C(=C/c3ccc(O)c([N+](=O)[O-])c3)C2=O)cc1C`, the Potency result is “inactive”.

Take `[O-][n+]1c2ccccc2c2n1CCCN=C2c1ccc(Cl)cc1`: the Potency result is “inactive”.

As for `Cc1ccccc1C(=O)N/N=C/c1ccc([N+](=O)[O-])s1`, the Potency is 18.5 µM (active).

For `Cc1ccc(S(=O)(=O)N2[C@@H](c3ccccc3F)C(C(=O)O)=CC[C@H]2c2cccc(C)c2)cc1`, the Potency entry is “inactive”.

Consider `O=[N+]([O-])c1c(C(Cl)Cl)nn(-c2ccccc2)c1N1CCOCC1`, for which the Potency entry is “inactive”.

For `CC(NC(=O)Cn1cc(Br)c([N+](=O)[O-])n1)c1ccccc1` (stereo not given), the Potency entry was “inactive”.

For the molecule `COC(=O)c1sc(NC(=O)c2ccc([N+](=O)[O-])o2)c(C#N)c1C`, the Potency result is “inactive”.

On to `CNc1nnc(-c2ccc(N(C)C)cc2)s1`, for which the Potency was 4.14 µM (active).

For `CCCCCCCC(=O)N/N=C/c1ccc([N+](=O)[O-])o1`, the Potency entry is “inactive”.

For `CC(C)CNC(=S)NC(=O)c1csc([N+](=O)[O-])c1`, the Potency entry is “inactive”.

With `COc1ccc(OC)c(CCNC(=O)CSc2ccsc2[N+](=O)[O-])c1`, the Potency entry is “inactive”.

For the molecule `CCOC(=O)N/N=C\c1ccc([N+](=O)[O-])o1`, the Potency entry is “inactive”.

As to `O=C(NN1C(=O)c2ccccc2NC1c1ccc([N+](=O)[O-])o1)c1ccc([N+](=O)[O-])cc1` (stereo not given), the Potency entry was “inactive”.

In the case of `Cc1cccc(-n2nc([N+](=O)[O-])c(=NCc3cccnc3)n2O)c1`, the Potency result was “inactive”.

Consider `CC(=O)c1c(C)n([O-])c2ccccc2[n+]1=O`, for which the Potency result was “inactive”.

Take `Clc1ccc2c(N/N=C/c3cccc(Br)c3)ccnc2c1`: the Potency is 11.7 µM (active).

`O=C(N/N=C/c1cc2c(cc1[N+](=O)[O-])OCO2)c1ccccn1`: the Potency entry was “inactive”.

In the case of `CC(=O)Nc1ccc(NS(=O)(=O)c2ccc(C)cc2)c([N+](=O)[O-])c1`, the Potency entry was “inactive”.

Take `COc1ccc(NC(=O)c2ccc([N+](=O)[O-])cc2[N+](=O)[O-])c(OC)c1`: the Potency result is “inactive”.

On to `Cc1cc(N2CCN(C)CC2)nc2ccc(NC(=S)N3CCN(c4ccc(Cl)cc4)CC3)cc12`, for which the Potency result is “inactive”.

As for `Cc1[nH]n(C2=NCCS2)c(=O)c1N=Nc1cccc(C(F)(F)F)c1`, the Potency was 4.65 µM (active).

On to `Cc1ccc(S(=O)(=O)N2CCN(C(=O)COc3ccc(C)nc3[N+](=O)[O-])CC2)c(C)c1`, for which the Potency result was “inactive”.

`Cc1cc(C)n(S(=O)(=O)c2ccccc2[N+](=O)[O-])n1`: the Potency entry was “inactive”.

Take `CC(C)(C)C(=O)N1CCN(c2ccc(NC(=O)c3ccc([N+](=O)[O-])o3)cc2)CC1`: the Potency was 6.56 µM (active).

Turning to `O=C(NNC(=O)c1ccc([N+](=O)[O-])o1)c1ccccc1`, the Potency result was “inactive”.

`COc1ccc(NC(=O)c2ccco2)c(NC(=O)c2ccc([N+](=O)[O-])cc2)c1`: the Potency entry was “inactive”.

`Cc1ccc(C(=O)NC(=O)OCCn2c(C)cnc2[N+](=O)[O-])cc1`: the Potency result was “inactive”.

As to `O=[N+]([O-])c1nn(-c2ccc3c(c2)OCCO3)n(O)c1=NC1CCCCCC1`, the Potency result is “inactive”.

For `O=C(Nc1cccc(Cl)c1N1CCOCC1)c1ccc([N+](=O)[O-])o1`, the Potency entry is “inactive”.

As for `COc1ccc(NC(=O)c2ccc([N+](=O)[O-])o2)cc1`, the Potency was 3.69 µM (active).

In the case of `O=C(CCCn1cnc([N+](=O)[O-])n1)Nc1ccc(F)c(Cl)c1`, the Potency entry is “inactive”.

On to `CC(C)C(=O)NC(=S)Nc1ccc(S(=O)(=O)N2CCCC2)cc1`, for which the Potency entry is “inactive”.

On to `Cc1cc(N2CCN(C)CC2)nc2ccc(NC(=S)N3CCN(c4ccc(F)cc4)CC3)cc12`, for which the Potency is 20.7 µM (active).

Consider `CC(=O)NC(Cc1cccc(C)c1)C(=O)NC1CCN(c2ncccc2[N+](=O)[O-])CC1` (stereo not given), for which the Potency result is “inactive”.

For `N#Cc1sc(NCc2cccc(Cl)c2)nc1Cl`, the Potency entry is “inactive”.

In the case of `O=[N+]([O-])c1ncn(Cc2c(Cl)cccc2Cl)n1`, the Potency entry is “inactive”.

As for `O=C(Nc1nccs1)c1cc([N+](=O)[O-])ccc1Cl`, the Potency entry is “inactive”.

As to `NC(=O)CCn1c(C(=O)c2cccc([N+](=O)[O-])c2)c2ccccc2[n+]1[O-]`, the Potency entry is “inactive”.

In the case of `COc1ccc(-n2nc([N+](=O)[O-])c(=NCCCN3CCCC3=O)n2O)cc1`, the Potency entry is “inactive”.

As to `O=C(COc1cccnc1[N+](=O)[O-])Nc1ccc2c(c1)CCC2`, the Potency entry is “inactive”.

Take `CC(C)CC(=O)NC(=S)NNC(=O)c1ccc([N+](=O)[O-])cc1`: the Potency result was “inactive”.

For `Nc1ccc[n+](CC(=O)c2ccc(F)cc2)c1`, the Potency was 1.65 µM (active).

For the molecule `O=C(Nc1ccccc1N1CCN(C(=O)c2ccccc2)CC1)c1ccc([N+](=O)[O-])o1`, the Potency entry is “inactive”.

In the case of `O=[N+]([O-])c1[nH]cnc1/C=C/c1ccccc1`, the Potency entry is “inactive”.

`O=C(Nc1nc2ccccc2s1)c1ccc([N+](=O)[O-])o1`: the Potency result was “inactive”.

As for `O=C(NNC(=O)c1cc(-c2ccncc2)nc2ccccc12)c1ccccc1O`, the Potency result was “inactive”.

`COc1ccc(NC(C)C(=O)N/N=C/c2ccc([N+](=O)[O-])s2)cc1` (stereo not given): the Potency result was “inactive”.

On to `CN(C(=O)c1ccc(F)c(S(=O)(=O)N2CCOCC2)c1)C1CCCCC1`, for which the Potency result is “inactive”.

Regarding `Cc1ncc([N+](=O)[O-])n1CCOC(=O)Nc1ccc(Cl)c(Cl)c1`, the Potency result is “inactive”.

As for `Cc1ccc(C)c(Sc2ccc(NC(=O)CCl)cc2)c1`, the Potency entry was “inactive”.

Take `CCCCC(=O)Nc1ncc([N+](=O)[O-])s1`: the Potency entry is “inactive”.

In the case of `COc1ccc2cc(-c3cc(C(=O)OCC(=O)Nc4c(C)n(C)n(-c5ccccc5)c4=O)c4ccccc4n3)ccc2c1`, the Potency was 0.464 µM (active).

As to `CCOC(=O)c1c(C)[nH]c2c1-c1ccccc1C(=O)C2=O`, the Potency is 2.61 µM (active).

For the molecule `O=c1[nH]c2cccnc2n1-c1ccc([N+](=O)[O-])cc1`, the Potency result is “inactive”.

Take `O=C(Nc1nnc(SCC(=O)N2CCOCC2)s1)c1ccccc1`: the Potency is 2.33 µM (active).

Turning to `Cc1nc2ccccc2n1/N=C/c1ccc([N+](=O)[O-])s1`, the Potency was 16.5 µM (active).

Consider `Cc1ccc(NC(C)C(=O)N/N=C/c2ccc([N+](=O)[O-])s2)cc1` (stereo not given), for which the Potency result was “inactive”.

With `O=C(Nc1ccccc1O)c1ccc([N+](=O)[O-])cc1`, the Potency result is “inactive”.

As for `CC(=O)Oc1ccc2c(=O)c(Oc3ccccc3[N+](=O)[O-])coc2c1`, the Potency entry is “inactive”.

On to `COc1ccc(C(=O)c2c3ccccc3[n+]([O-])n2CCCN)cc1`, for which the Potency entry was “inactive”.

Consider `CC1CCc2c(sc(NC(=O)Cn3cnc([N+](=O)[O-])n3)c2C(N)=O)C1` (stereo not given), for which the Potency result was “inactive”.

On to `Fc1ccc2cc(-c3ccsc3)ncc2c1`, for which the Potency result was “inactive”.

In the case of `O=C(CSc1nnc(NC(=O)c2ccccc2)s1)NCc1ccco1`, the Potency was 2.07 µM (active).

As for `COc1ccc(-n2nc([N+](=O)[O-])c(=NCCc3ccc(C)cc3)n2O)cc1`, the Potency entry was “inactive”.

`O=C(Nc1ncccn1)c1ccc([N+](=O)[O-])o1`: the Potency result was “inactive”.

Regarding `O=C(N/N=C/c1ccc([N+](=O)[O-])o1)c1ccc2c(c1)OCO2`, the Potency is 4.65 µM (active).

For `O=C(/C=C/c1cccnc1)/C=C/c1cccnc1`, the Potency was 3.69 µM (active).

Consider `CN(C(=O)CSc1nc2ccc([N+](=O)[O-])cc2s1)C1CCS(=O)(=O)C1` (stereo not given), for which the Potency entry was “inactive”.

In the case of `O=[N+]([O-])c1ccc(COn2nnc3ccccc32)cc1`, the Potency result was “inactive”.

In the case of `CC(=O)c1c(COC(=O)c2ccccc2Cl)nc2ccccc2[n+]1[O-]`, the Potency result was “inactive”.

On to `O=[N+]([O-])c1ccc2c3n([n+]([O-])c2c1)CCN=C3c1ccc(Cl)cc1`, for which the Potency entry was “inactive”.

Regarding `Cc1cc(C)c2nc(NC(=O)c3ccc([N+](=O)[O-])o3)sc2c1`, the Potency result was “inactive”.

Take `CC(Oc1ccccc1)C(=O)Nc1nnc(S(=O)(=O)N2CCCCCC2)s1` (stereo not given): the Potency entry is “inactive”.

For the molecule `COc1ccc(C(=O)C(C)OC(=O)CNC(=O)c2ccco2)cc1` (stereo not given), the Potency result is “inactive”.

Turning to `COc1ccc(C(=O)Nc2ccc3[nH]ccc3c2)cc1`, the Potency was 2.33 µM (active).

For the molecule `O=C(CSc1cccc[n+]1[O-])Nc1cc2c(cc1Cl)C(=O)c1ccccc1C2=O`, the Potency entry was “inactive”.

As to `CCC(=O)Nc1nc(-c2cc([N+](=O)[O-])cs2)cs1`, the Potency result is “inactive”.

On to `Cc1cc(=O)oc2cc(O)c(N=Nc3ccccc3)cc12`, for which the Potency entry was “inactive”.

As to `CC(=O)O[C@@H]1[C@@H](OC(C)=O)[C@H](n2ccc3cc([N+](=O)[O-])ccc32)OC[C@@H]1OC(C)=O`, the Potency entry was “inactive”.

As to `O=C(Nc1cccc2ccccc12)C12CC3CC(C1)CC(n1cnc([N+](=O)[O-])n1)(C3)C2`, the Potency entry is “inactive”.

Consider `COc1ccc(-c2nn(-c3ccccc3)cc2C(=O)N/N=C/c2ccc([N+](=O)[O-])o2)cc1`, for which the Potency entry was “inactive”.

Take `Cc1cnc([N+](=O)[O-])n1CCOC(=O)NC(=O)c1c(F)cccc1F`: the Potency result was “inactive”.

Take `O=[N+]([O-])c1ccc(/C=N/Nc2nc(-c3ccccc3)c3cc(Br)ccc3n2)o1`: the Potency result is “inactive”.

Regarding `O=c1c(-c2cccc([N+](=O)[O-])c2)[n+]([O-])c2ccccc2n1O`, the Potency result was “inactive”.

As for `O=[N+]([O-])c1ccc(CSc2nnc(-c3cnccn3)o2)cc1`, the Potency result is “inactive”.

On to `Cc1cc(N2CCN(C)CC2)nc2ccc(NC(=S)N3CCN(c4cccc(Cl)c4)CC3)cc12`, for which the Potency result was “inactive”.

With `COc1cc(/C=C2\COC/C(=C\c3cc(OC)c(OC)c(OC)c3)C2=O)cc(OC)c1OC`, the Potency was 2.33 µM (active).

Consider `Cc1ccc(N/C(C(Cl)=C(Cl)Cl)=C(/Cl)[N+](=O)[O-])c(C)c1`, for which the Potency entry is “inactive”.

On to `Cc1ccc(-n2c(C)cc(C(=O)COc3cccnc3[N+](=O)[O-])c2C)cc1`, for which the Potency entry was “inactive”.

With `Cc1ccc(CN=c2c([N+](=O)[O-])nn(-c3ccc(Cl)cc3)n2O)cc1`, the Potency entry was “inactive”.

`CC(C)(C)n1nc(-c2ccc(Cl)cc2)c2c(N)ncnc21`: the Potency entry is “inactive”.

For `CCN(CC)CCCC(C)Nc1c2ccc(Cl)cc2nc2ccc(OC)cc12` (stereo not given), the Potency was 4.65 µM (active).

`COc1ccc2nc(COC(=O)c3cccc([N+](=O)[O-])c3)c(C(C)=O)[n+]([O-])c2c1`: the Potency result is “inactive”.

On to `Cc1cc(C)cc(N=c2c([N+](=O)[O-])nn(-c3ccc(Cl)cc3)n2O)c1`, for which the Potency entry is “inactive”.

Consider `O=C(CNc1cccc([N+](=O)[O-])c1)N/N=C/c1ccc([N+](=O)[O-])o1`, for which the Potency result is “inactive”.
